# Test results reported in ChEMBL document CHEMBL1157539, “Thousands of chemical starting points for antimalarial lead identification” (Nature, 2010).
# Test system: Plasmodium falciparum
# Assay: GSK_TCMDC: Inhibition of Plasmodium falciparum 3D7 in whole red blood cells, using parasite LDH activity as an index of growth. Test compounds present at 2uM
# Format: functional
row,SMILES,Inhibition [%]
1,COc1ccc2nc3cc(Cl)ccc3c(NCCCO)c2c1,100
2,CC(=O)c1cccc(NC(=O)NC2CCN(CCCCCNC(=O)/C=C/c3ccc(Cl)c(Cl)c3)CC2)c1,94
3,Cc1cc(O)c(CNC2CCCCC2)cc1C.Cl,95
4,COc1ccc2oc(=O)c(C#N)c(O)c2c1,99
5,O=C(NCCc1ccc(F)cc1)c1ccc(N2CCN(c3ccncc3)CC2)nc1.O=C(O)C(F)(F)F,88
6,CC(C)Cn1c(Sc2ccc(C#N)c([N+](=O)[O-])c2)nnc1-c1cccs1,90
7,CCCCCCNC[C@@H](O)[C@H](Cc1ccccc1)NC(=O)c1cc(NCC)cc(N2CCCCS2(=O)=O)c1.Cl,100
8,Cc1cccc2nc(-c3ccc(-c4cccc(CN5CCN(CC6CCCN(C)C6)CC5)c4)s3)[nH]c12.O=C(O)C(F)(F)F (stereo not given),100
9,Clc1ccccc1CNc1noc(-c2sccc2Br)n1,97
10,Clc1ccc2c(NN=Cc3ccco3)ccnc2c1,100
11,CC(=O)c1cccc(NC(=O)C2c3ccccc3C(=O)N(CC(C)C)C2c2cccs2)c1 (stereo not given),100
12,O=C(NCCCCN1CCC(c2c[nH]c3ccc(-c4ccccc4)cc23)CC1)c1ccc(-c2ccccc2)cc1.O=C(O)C(=O)O,97
13,COc1cc(NC(=O)CCCCCCCCN2CCN(C)CC2)c2ncccc2c1,82
14,OC(CNc1ccnc(Nc2ccccc2)n1)c1cccc(C(F)(F)F)c1 (stereo not given),100
15,CC(C)n1ncc2c(C(=O)N3CCCc4ccccc43)cc(-c3ccccc3)nc21,100
